Source: PubChem (National Center for Advancing Translational Sciences (NCATS))
Shown is part of a subset that was picked to be rich in hits.
TDP1 cell noCPT: qHTS for Inhibitors of human tyrosyl-DNA phosphodiesterase 1 (TDP1): qHTS in cells in absence of CPT; DT40 Tdp1-/- hTDP1 cells, no CPT, ATP luminescence, 48 h; Potency, µM (titrated, usually from 46.2 µM), for the others: at the highest dose activity change, negative = growth inhibition, most hits filed as inhibitors; 420,000 compounds, 15% hits; AID 686978, 2013; also: potency is read from the fitted curve at half-maximal effect; nearly all actives have a fitted effect of over 55% in size
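Seeded 400 DT40-hTDP1 cells/well (vehicle DMSO, no 20 nM CPT); pinned compounds; ≥48 hr at 37 °C; CellTiter-Glo luminescence as viability measure.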
DT40 TDP1 CPT: DT40-hTDP1 cell growth loss with CPT | chicken DT40 Tdp1-/-;hTDP1 cells + 20 nM CPT, ATP luminescence, 48 h | Potency, µM (doses to about 46.2 µM), inactives show at the highest dose activity change, negative = growth inhibition, usual class: inhibitors | 420,000 compounds, 12% hits; also: potency is read from the fitted curve at half-maximal effect; nearly all actives have a fitted effect of over 55% in size
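Chicken DT40 Tdp1-/- cells complemented with human TDP1, 400 cells/well, exposed to compounds plus 20 nM camptothecin for at least 48 h at 37 C; viability read as ATP content by CellTiter-Glo luminescence.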
HT1080NT lethal: kills 2HG-producing HT-1080-NT fibrosarcoma cells; HT-1080-NT fibrosarcoma viability, CellTiter-Glo ATP luminescence, 48 h; Potency, µM (series often up to 46.1 µM), for the others: at the top dose activity, negative = less viability, most hits filed as cytotoxic; 360,000 compounds, 1.6% hits; AID 686970;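 also: NT is the 2HG producing partner of a matched IDH1 knockdown line; potency is read from the fitted curve at half-maximal effect; 0% = DMSO-treated cells and -100% = media-only wells without cells; nearly all actives have a fitted effect of over 55% in size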
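Toxicity toward the 2HG-producing NT line was scored as %Activity, normalised to DMSO and no-cell wells, from CellTiter-Glo luminescence after 48 hours' treatment.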
12-LOX inh: ALOX12 (human) lipoxygenase inhibition; P18054; Potency, µM (series often up to 108 µM), without a hit: at the top dose activity change, negative = inhibition, usual class: inhibitors; purified 12hLO, xylenol orange hydroperoxide absorbance; 580,000 compounds, 1.1% hits; also: potency is read from the fitted curve at half-maximal effect
Target sequence (P18054 whole entry, looked up): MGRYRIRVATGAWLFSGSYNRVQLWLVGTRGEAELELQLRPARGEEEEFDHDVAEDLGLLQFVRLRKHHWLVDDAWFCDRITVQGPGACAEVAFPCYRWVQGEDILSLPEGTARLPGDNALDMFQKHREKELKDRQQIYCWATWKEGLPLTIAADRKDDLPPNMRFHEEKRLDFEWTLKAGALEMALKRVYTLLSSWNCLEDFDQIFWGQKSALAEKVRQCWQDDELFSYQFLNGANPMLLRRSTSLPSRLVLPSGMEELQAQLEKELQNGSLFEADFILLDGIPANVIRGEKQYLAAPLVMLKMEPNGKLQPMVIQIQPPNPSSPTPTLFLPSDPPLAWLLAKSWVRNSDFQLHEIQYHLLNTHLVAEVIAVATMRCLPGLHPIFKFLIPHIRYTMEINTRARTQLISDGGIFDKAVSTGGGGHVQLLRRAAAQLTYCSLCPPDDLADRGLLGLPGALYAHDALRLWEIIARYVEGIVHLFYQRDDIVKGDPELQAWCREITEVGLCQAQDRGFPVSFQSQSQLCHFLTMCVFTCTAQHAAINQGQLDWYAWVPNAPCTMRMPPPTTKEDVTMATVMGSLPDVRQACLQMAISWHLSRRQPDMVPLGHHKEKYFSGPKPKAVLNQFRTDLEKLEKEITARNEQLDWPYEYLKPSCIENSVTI
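Hydroperoxide product was detected by ferrous iron/xylenol orange as the 573 to 405 nm absorbance ratio. Arachidonic acid at 40 uM (final) was turned over for 30 min at room temperature by 150 nM human 12hLO, pH 7.0 Hepes buffer, after 15 min compound preincubation.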
IL1B secr inh: inflammasome signaling inhibition, IL-1 beta readout. activity change, % at 57.5 µM. 360,000 compounds, 4.7% hits. THP-1 LPS/ATP IL-1B secretion, AlphaLISA, 16 h; hits give low values; in the data active = activity change below about -50%; inconclusive = mostly about -30% to -49%
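Secreted IL-1B measured by AlphaLISA bead assay after 16 h compound exposure of THP-1 cells; compounds (final up to 57.5 uM) added 1 h before LPS (250 ng/mL) and ATP (1.25 mM) stimulation; lower signal means less secretion.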
HT1080 IDH1KD tx: toxicity to HT-1080 IDH1 knockdown cells (counter line); HT-1080 IDH1 knockdown viability, ATP luminescence, 48 h; Potency, µM (series often up to 46.1 µM), for the others: top-dose activity, negative = toxicity, most hits filed as cytotoxic; 360,000 compounds, 2% hits; AID 686971;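 also: potency is read from the fitted curve at half-maximal effect; 0% = DMSO wells and -100% = cell-free medium wells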
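Cytotoxicity counter-line: IDH1KD HT-1080, 48 h, CellTiter-Glo. Curves classed by r2, magnitude and activity.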
The depositor's hits bear a star; ? = inconclusive; nt = no result shown; ! = a repeat was not active; [ ] = remark or other dose. Unless noted, calls follow the shape of the dose curve; as a rule, active = well fitted curve in the direction sought with a large enough effect; inconclusive = small, poorly fitted or top-dose-only effect, or another doubt; inactive = no such curve, though single readings can be large; an effect the other way counts as inactive or inconclusive. Unless noted, % is scaled to controls: 0 for no effect and ±100 for the full control effect.

SMILES	TDP1 cell noCPT	DT40 TDP1 CPT	HT1080NT lethal	12-LOX inh	IL1B secr inh	HT1080 IDH1KD tx
O=C(O)CCCNc1cc(N2CCN(C3CCCCC3)CC2)c2noc3c2c1C(=O)c1ccccc1-3	1%	-12%	nt	-7%	nt	nt
Cc1ccc(C)c(CN2CCC(CNC(=O)Nc3ccc(Cl)cc3)CC2)c1	?	21µM*	-1%	-34%	-95*	-13%
Cc1cccc(C(=O)Nc2nc3nc(-c4ccccc4)cc(=O)n3[nH]2)c1	6%	-5%	nt	2%	nt	nt
CN(CC(=O)Nc1ccc(N2CCOCC2)cc1)C(=O)CSc1ccc(Br)cc1	15µM*	?	-2%	457%	1	-7%
CN1C(=O)CC[C@]2(C(=O)NCc3cc(F)ccc3F)CCCC[C@@H]12	nt	nt	nt	13%	nt	nt
O=C(c1ccccc1F)N1CCC2(CC(c3cccc(C(F)(F)F)c3)=NO2)C1 (configuration not stated)	nt	nt	nt	0%[6.33 µM]	nt	nt
CCC(Oc1ccc(F)cc1)C(=O)Nc1nc2c(s1)CCCC2 (configuration not stated)	16µM*	?	nt	?	nt	nt
CCc1ccc(OCc2n[nH]c(=S)n2C(C)CCCC(C)C)cc1 (configuration not stated)	?	?	-12%	35µM*	-9	-26%
CCN(CC)Cc1cc(C(C)=O)ccc1OCC(C)C	0%	15%	-9%	?	0	-9%
CCCn1cc(S(=O)(=O)c2ccccc2)c(=O)c2cc(F)c(N3CCCC3)cc21	?	?	nt	-17%	nt	nt
CC[C@H](C)/C=C/C1=CC2=C(Cl)C(=O)[C@@]3(C)OC(=O)C(C(=O)[C@H](C)[C@@H](C)O)=C3C2=CO1	18µM*	?	1%	nt	-3	-16%
Cc1cccc(NC(=O)CCCCC(=O)Nc2cccc(C)c2)c1	-13%	17%	3%	0%	9	0%
Cc1ccc(-c2[nH]ncc2CNCc2ccccc2)cc1	18µM*	11µM*	nt	27%	nt	nt
CCOC(=O)Cc1ccc(Nc2nc(NCc3cccs3)nc3ccsc23)cc1	21µM*	21µM*	?	0%	-84*	0%
CCOC(=O)N1CCN(C(=O)c2ccc(CNS(=O)(=O)c3ccc(OC)cc3)cc2)CC1	-27%	-15%	0%	5%	6	-1%
COc1ccccc1N1CCN(Cc2ccc(C(=O)O)cc2)CC1	-4%	-3%	1%	12%	36	2%
O=C(CSc1cccc[n+]1[O-])CSc1cccc[n+]1[O-]	9.2µM*	1µM*	1µM*	7%	-20	0.52µM*
O=C1[C@@H]2C[C@@H](CN2CC2CC2)Oc2ccccc2N1Cc1ccccn1	nt	nt	nt	39%[176 µM]	nt	nt
Cc1cccc(C(O)c2ncc(-c3ccc(Cl)cc3)[nH]2)c1C (configuration not stated)	?	?	?	-8%	-7	?
O=C(O)/C(=C\c1cccs1)c1ccccc1	-8%	7%	-4%	?	-3	16%
O=C(Cc1c[nH]c2ncc(-c3ccccc3)cc12)NCC1CCOCC1	nt	nt	nt	-1%[176 µM]	nt	nt
CN(CC1CCCN(CCc2cccc(C(F)(F)F)c2)C1)C(=O)c1cc2ccccc2o1 (configuration not stated)	13µM*	?	-1%	?	-60*	-12%
C[C@@H]1CN(Cc2ccc3c(c2)CN(Cc2nc(-c4ccccc4)cs2)CCO3)C[C@H](C)O1	23µM*	-7%[9.04 µM]	nt	-2%	nt	nt
Cc1ccc(-c2nn(-c3ccccc3)cc2/C=N/NS(=O)(=O)c2ccccc2)cc1	?	29µM*	?	-8%	-21	?
Cc1ccc(SC(c2ccccc2)C(Cn2cncn2)C(=O)c2ccccc2)cc1 (configuration not stated)	?	?	0%	0%	-6	7%
SMILES	TDP1 cell noCPT	DT40 TDP1 CPT	HT1080NT lethal	12-LOX inh	IL1B secr inh	HT1080 IDH1KD tx
O=C(Nc1ccncc1)Nc1cccc(Cl)c1	-23%	?	-4%	?	-12	0%
Cc1ccc(Cl)cc1NC(=O)CSc1nc2ccccc2c(=O)n1CCn1cc(Cl)cn1	nt	nt	nt	6%	nt	nt
Cc1[nH]c2c(C)cccc2c1CCNC(=O)c1ccc2c(c1[N+](=O)[O-])C(=O)c1ccccc1C2=O	8.2µM*	16µM*	16µM*	-24%	-109*	21µM*
Cn1c(SCC(=O)N2CCc3ccccc32)nnc1-c1cccc(NC(=O)c2ccccc2F)c1	nt	nt	nt	35µM*	nt	nt
CCC(CC)C(=O)Nc1ccc2nc(SCC(=O)N3CCCC3)sc2c1	21µM*	?	nt	-12%	nt	nt
Cc1ccc(N(CC(=O)NCCSc2ccccc2)S(=O)(=O)c2ccc(F)cc2)cc1	9.2µM*	?	nt	-35%	nt	nt
CCCOc1cccn2c(N(C)C(=O)c3ccccc3F)c(CC)nc12	?	?	?	2%	47	3%
Cc1ccc(/C=c2\sc3n(c2=O)CN(c2cccc(Br)c2)CN=3)o1	-20%	-26%	-1%	0%	-51*	5%
O=C(c1ccccn1)N1N=C2/C(=C/c3ccccc3)CCCC2C1c1ccccc1 (configuration not stated)	?	?	-3%	1%	1	-14%
Cc1cc(C)n2nc(C(=O)NCC3COc4ccccc4C3)cc2n1 (configuration not stated)	nt	nt	nt	60%	nt	nt
CC(C)=NNC(=O)CCC(=O)NN=C(C)C	nt	nt	nt	16%	nt	nt
CCOC(=O)C(=CNc1cc(C)nn1-c1ccc(C)cc1)C(=O)OCC	9.2µM*	23µM*	-21%	0%	-9	-14%
COc1cccc(C(=O)N2CCn3c(nnc3-c3ccccc3)C2)c1	nt	nt	nt	1%[176 µM]	nt	nt
CCn1ncc(NC(=S)NCCc2ccc(OC)c(OC)c2)c1C(N)=O	-24%	0%	2%	6%	24	2%
Oc1ccc(Cl)cc1CNCC1CCCCC1	?	15µM*	-4%	?	-64*	-2%
Cn1c(=O)[nH]c(=O)c2c1nc(N1CCCC1)n2CCCSc1nnnn1-c1ccccc1	16µM*	21µM*	-2%	-20%	0	0%
